# Values joined by “and” are separate entries in the source; they are usually repeats but may differ in a detail not shown here. Equal entries are not always repeated. The campaign covered roughly 53,000 compounds. About 900 (1.7%) showed an effect of 50% or more. The sample holds strong results, similar compounds and a random draw of the others, so the mix is not that of the screen.
# Tested on: Mycobacterium tuberculosis
# Assay: Cornell - Phenotypic assay to identify agents that inhibit growth of Mycobacterium tuberculosis
# Assay type: functional
# Set-up: scale not given: direction of the effect not stated beside the values
SMILES,Percent Effect (10 mM; 10000 µM) [%],"Percent Effect (10 mM, 10 mM as filed; unlikely as a test dose)"
COc1cccc(-c2noc3c2CN(c2nc(C)ncc2C)CC3)c1,77.03,
COc1ccc(C(NCc2ccc(C#N)cc2)C2CC2)cc1.Cl (stereo not given),-15.68,
COCCC(=O)N1CCCC1c1nc(C)c2c(n1)N(C)C(=O)CC2 (stereo not given),9.481,
CC(=O)N1CCCC(c2ccc(C(=O)NC3CCCC3)cn2)C1 (stereo not given),-27.02,
O=c1c(S(=O)(=O)N2CCCCC2)cccn1Cc1ccccc1Cl,9.959,
Cc1noc(CCCC(=O)Nc2ncccc2Br)n1,-30.93,
O=C(O)c1csc(S(=O)(=O)Nc2c(F)cccc2-n2cccn2)c1,-80.25,
Cc1ncc(CN(C)C)c(C2CCCN2c2ncccn2)n1 (stereo not given),3.651,
O=C1NCC(C(=O)Nc2ncc(Cc3ccccc3)s2)N1 (stereo not given),-21.97,
CCCN(CCn1c(=O)oc2ccccc21)CC1CC1,69.63,
O=C(NC[C@]1(O)CCN(Cc2ccccc2F)C[C@H]1O)c1c[nH]cn1,-15.39,
Cc1cc(=O)[nH]c(NC2CCN(S(=O)(=O)c3ccccc3)CC2)n1,26.85,
O=C(COc1ccc2c(c1)CCC2)N1CCOCC1c1ncon1 (stereo not given),12.9,
CNC(=O)c1cn[nH]c1C1CCN(Cc2cn(C)nc2C)C1 (stereo not given),-22.18,
CC(C)(C)c1n[nH]cc1CNC1CCC(OCC(F)(F)F)CC1.Cl (stereo not given),-6.883,
Cc1ccccc1OC1CCN(CC(=O)Nc2cn(C)nc2C)CC1,69.1,
c1ccc2oc(CN3CCCCC3Cn3cncn3)nc2c1 (stereo not given),10.3,
Cn1nccc1NC(=O)CN1CCc2sccc2C1,-1.554,
Cc1cc(CN2CCN(CC3CC3)[C@@H]3CS(=O)(=O)C[C@@H]32)ccc1F,-1.418,
COc1cc(C)cc(OC)c1C(C(=O)O)N(C)Cc1c(C)nn(C)c1C (stereo not given),1.527,
COc1ccccc1NC(=O)CC(C)NCc1scnc1C (stereo not given),-11.77,
CN(C)C(=O)C1(C)CN(Cc2cn(C)c3ccc(F)cc23)CCO1 (stereo not given),20.08,
Br.O=C(CN(C1=NCCCC1)c1ccccc1)c1ccccc1,-16.62,
Cn1cc(C(=O)N2CCO[C@@H]3CN(C4CCC4)C[C@@H]3C2)cn1,3.925,
CC(c1nc(C(C)(C)C)no1)N1CCN(Cc2ccco2)CC1 (stereo not given),11.7,
COc1cccc(N2CCC(CNCc3cccc(C#N)c3)C2)c1 (stereo not given),63.04,
COc1cccc(NC(=O)C(C)Cn2cc(Cl)cn2)c1 (stereo not given),52.64,

SMILES,Percent Effect (10 mM; 10000 µM) [%],"Percent Effect (10 mM, 10 mM as filed; unlikely as a test dose)"
COC(=O)Cn1ccc(NS(=O)(=O)c2ccc3c(c2)CCC3)n1,-1.96,
CC(=O)Cn1nc(-c2ccccc2F)ccc1=O,6.771,
Cc1nc(NCCc2ccccc2)cc(C(=O)N2CCCCC2)n1,-12.22,
Cc1nn(C)c(N2CCCN(C)CC2)c1CNC(=O)CC1CCCC1,23.58,
Nc1nnc(SCC(=O)c2cc3c(cc2Cl)NC(=O)C3)s1,9.185,
COCCNS(=O)(=O)c1ccc(CNc2ncccc2C#N)cc1,9.617,
CNc1ncc(-c2csc(NC(=O)C[C@H]3COCCN3)n2)cn1.Cl,-17.99,
O=C(Cc1ccon1)Nc1cncc(Br)c1O,58.04,
O=S(=O)(Nc1cnc(N2CCOCC2)nc1)c1cccc(F)c1,17.36,
Cc1ccccc1CN1CCOC(c2nccc(CN(C)C)n2)C1 (stereo not given),-48.65,
O=C(O)CC(O)(CC(=O)O)C(=O)O.O[C@@]1(c2ccccn2)CC[C@H]2CN(Cc3cccc(Cl)c3Cl)C[C@H]21,3.215,
O=C(c1csc(-c2cnccn2)n1)N1CCCC1Cn1cccn1 (stereo not given),-12.16,
Cc1noc([C@H]2C[C@H]3OCC[C@H]3N(C3CCC3)C2)n1.O=C(O)C(F)(F)F,-34.16,
Oc1nc(N2CCOCC2)nc2c1CCN(Cc1cccc(F)c1)CC2,-50.2,
Cc1ccc(-c2cc(N)c(=O)n(C(C)C(=O)NC(C)C)n2)o1 (stereo not given),26.87,
CS(=O)(=O)N1CCOCC12CCN(Cc1ccc(F)cc1)CC2.O=C(O)C(F)(F)F,10.73,
CCS(=O)(=O)Nc1ccc(C(=O)NCCCN2CCCC2)cc1,-15.51,
Cn1ccnc1-c1ccc(NCC2COc3ccccc3O2)nn1 (stereo not given),75.27,
COc1cccc(C2CC(=O)Nc3nc(N4CCCCC4)sc32)c1OC (stereo not given),70.71,
Cl.Fc1ccc(F)c(CN2CCC(c3cc4ncccc4cn3)CC2)c1,106.2,
CCOc1ccccc1CN(C)C(=O)CN1C(=O)OC[C@@H]1C(C)C,-25.38,
NC1(c2nc(-c3cccs3)cc(=O)[nH]2)CCCCC1,-54.45,
Cc1ccccc1CC1(CO)CCCN(c2ncncc2C(C)C)C1 (stereo not given),81.01,
Cc1ccc(CN2CC[C@H]3C[C@H](c4nc(C5CC5)cs4)O[C@@H]3C2)o1,67.24,
OC1CN(c2nc3c(C(F)(F)F)cccc3s2)C1,-37.29,
CC(C)Nc1cc(-c2c[nH]nc2C2CCN(C(=O)C3CCC3)C2)ccn1 (stereo not given),58.28,
O=S(=O)(c1ccc(F)c(F)c1)n1cc(Cl)cn1,-7.033,

SMILES,Percent Effect (10 mM; 10000 µM) [%],"Percent Effect (10 mM, 10 mM as filed; unlikely as a test dose)"
CN(C)CCNc1cc(-c2ccccc2C(N)=O)c2cc[nH]c2n1,-19.65,
CS(=O)(=O)c1ccccc1-n1cc(NC(=O)CC(F)(F)F)cn1,18.55,
O=C(Nc1cccc(OCc2ccc(F)cc2)c1)C1COCCO1 (stereo not given),107.1,
CC(=O)NCC(=O)N1Cc2nccn2CC(Cn2cccn2)C1 (stereo not given),8.126,
Cc1ccccc1OCCN1CCn2c(C)nnc2C1,-10.78,
COc1cccc(C2CC(=O)Nc3nc(N4CCOCC4)sc32)c1OC (stereo not given),84.05,
O=C(N[C@@H]1CCC[C@@H](N2CCCC2)[C@@H]1O)c1cnn2cccnc12,-2.756,
CCc1nc(CN(C)C(=O)CSC)no1,7.399,
Cc1ccc(CSc2nc(N)cc(NCCS(=O)(=O)N(C)C)n2)cc1,52.28,
COCC(=O)Nc1ccc(Oc2ccsc2C(=O)O)cc1,86.45,
CCOC(=O)CC(c1cccc(OC)c1OC)c1c(C)[nH][nH]c1=O (stereo not given),,39.38% and 50.02%
COc1cccc(NC(=O)Nc2ccc3c(c2)CC(=O)N3)c1,-2.338,
COCc1nc(CNc2cc(C)nc(N3CCCCC3)n2)no1,-11.46,
Cn1cc(CN2CCCC23CCN(c2nc4ccccc4s2)CC3)cn1,13.88,
Cc1cc(-c2ccccc2Cl)nc(N)n1,22.73,
CN(C)CCNC(=O)CC1CCN(c2cccnn2)CC1,8.308,
CCn1cncc1CNc1ccc(-c2nc(CC(C)C)no2)cn1,11.21,
COc1ccc(OCc2cc(C(=O)N3C[C@@H](C)O[C@@H](C)C3)n[nH]2)c(Cl)c1,4.963,
CCc1ncc(CN[C@@H]2CCCN(C(C)=O)[C@H]2c2ccc(C)s2)cn1.Cl,15.97,
CCN(Cc1nc(C)no1)C(=O)C1CC(=O)N(Cc2ccccn2)C1 (stereo not given),0.6142,
CCOCCN1CCN(CCc2ccc3c(c2)CCO3)CC1,-8.246,
Cc1nn(C2CCS(=O)(=O)C2)c(O)c1CCc1ccccc1 (stereo not given),6.158,
COC(=O)c1sccc1S(=O)(=O)N1CCC(Oc2cnccn2)CC1,11.89,
O=C(NC1CCCN(Cc2c(F)cccc2F)C1)c1cc[nH]n1 (stereo not given),-25.78,
NCc1cnn(-c2ccccc2C(=O)NCc2ccccc2Cl)c1,-1.327,
COc1cccc(CC(=O)N2CCCC2c2nc(C)c(F)c(O)n2)c1 (stereo not given),-107.1,
Cc1cc(C)nc(N2CCC(c3cc(CCO)[nH]n3)C2)n1 (stereo not given),21.68,

SMILES,Percent Effect (10 mM; 10000 µM) [%],"Percent Effect (10 mM, 10 mM as filed; unlikely as a test dose)"
Cl.NC(CC1CCCC1)c1ccccc1 (stereo not given),23.09,
Cc1cc(=O)n(CC(=O)Nc2ccc(Cl)cc2)nc1C,13.93,
c1cc(-c2ccc3c(c2)C2(CC3)CCN(c3nncs3)CC2)ccn1,26.32,
CCN(CC)c1nc(Nc2cccc(C(=O)O)c2)nc2ccccc12,-13.69,
O=S(=O)(c1cccnc1)N1CCC(OCCCc2ccccc2)C1 (stereo not given),55.63,
CN(C)CCOC1CC2(CCN(c3cnccn3)CC2)c2ccccc21.O=C(O)C(F)(F)F (stereo not given),-38.38,
COC(=O)Nc1cccc(C(=O)N(C)Cc2cccc(O)c2)c1,16.47,
COc1ccccc1Oc1cncc(C2CCCN(C)C2)n1 (stereo not given),10.25,
O=C(NCCCN1CCCC1=O)c1ccc(-n2ccc3ccccc32)s1,19.74,
CS(=O)(=O)NCCCNC(=O)c1cnc(-c2ccsc2)s1,-10.19,
c1ccc(OCc2nc(CNCCn3cccn3)cs2)cc1,-6.946,
CCCC(=O)NCCc1cc(NC)nc(-c2ccccn2)n1,8.218,
COc1ccc(C(=O)NS(C)(=O)=O)cc1-c1ccccc1,36.61,
Cc1cnc(CN(C)Cc2cccc(OC(F)(F)F)c2)cn1,-8.651,
O=C(c1n[nH]c2ccccc12)N1CCCC1c1noc(C2CC2)n1 (stereo not given),50.46,
CNc1nc2c(s1)C(c1ccccc1Cl)CC(=O)N2 (stereo not given),45.9,
CN1CC2(CCCN(CCOCc3ccccc3)C2)OC1=O (stereo not given),17.75,
O=C(COc1coc(CN2CCCCCC2)cc1=O)c1ccccc1,-10.82,
COc1ccc(C(C)NCCc2ccc(NC(C)=O)cc2)cc1F (stereo not given),-10.02,
Cc1ccc(CC(=O)NC(C)C(=O)N2CCS(=O)(=O)CC2)s1 (stereo not given),63.58,
CCc1cnc(CN(C(C)=O)C2CCN(CCc3ccccc3)C2)o1 (stereo not given),-5.219,
Cc1ccc(C)n1-c1ccc(C(=O)NCCNc2ncccn2)cc1,76.43,
O=C(CSC1CCCC1)N1CCN(C(=O)C2CC2c2ccccc2)CC1 (stereo not given),57.68,
NC(=O)c1cn2cc(-c3ccccc3Cl)n(CC3CC3)c(=O)c2n1,14.04,
